Read-out in assay [1]: Tissue Factor, F3 (gene 2152)
The assay is described as follows: BSK_CASM3C_TissueFactor: BioMAP Diversity Plus: CASM3C Assay for Tissue Factor Biomarker Activity (AID 2283052).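 Further: cell surface tissue factor protein level read by ELISA.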 As to conditions: primary human coronary artery smooth muscle cells; actives raise or lower the signal.

Read-out in assay [2]: Interferon-gamma inducible Protein 10 (IP10), CXCL10 (gene 3627)
The assay is described as follows: BSK_hDFCGF_IP10: BioMAP Diversity Plus: hDFCGF Assay for Interferon-gamma inducible Protein 10 (IP10) Biomarker Activity (AID 2283053). As to conditions: primary human foreskin fibroblasts; actives raise or lower the signal. The method in brief: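 Primary human foreskin fibroblasts exposed to chemicals for 24 h. IP-10 measured by ELISA; changes fitted bidirectionally against DMSO baseline.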

Read-out in assay [3]: Urokinase-type plasminogen activator receptor (uPAR), PLAUR (gene 5329)
The assay is described as follows: BSK_CASM3C_uPAR: BioMAP Diversity Plus: CASM3C Assay for Urokinase-type plasminogen activator receptor (uPAR) Biomarker Activity (AID 2283054).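 Further: cell-surface uPAR protein level quantified by ELISA.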 The following applies: primary human coronary artery smooth muscle cells; actives raise or lower the signal.

Read-out in assay [4]: Vascular cell adhesion molecule 1 (VCAM1), VCAM1 (gene 7412)
The assay is described as follows: BSK_CASM3C_VCAM1: BioMAP Diversity Plus: CASM3C Assay for Vascular cell adhesion molecule 1 (VCAM1) Biomarker Activity (AID 2283055).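 Further: VCAM-1 protein level quantified by ELISA on the cells.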 The following applies: primary human coronary artery smooth muscle cells; actives raise or lower the signal.

Read-out in assay [5]: Collagen III, COL3A1 (gene 1281)
The assay is described as follows: BSK_hDFCGF_CollagenIII: BioMAP Diversity Plus: hDFCGF Assay for Collagen III Biomarker Activity (AID 2283056). As to conditions: primary human foreskin fibroblasts; actives raise or lower the signal. The procedure, abridged: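 hDFCGF primary human dermal fibroblasts; 24 h chemical exposure; collagen III by ELISA; bidirectional curve fit vs DMSO baseline (gain or loss of signal).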

Read-out in assay [6]: Epidermal growth factor receptor (EGFR), EGFR (gene 1956)
The assay is described as follows: BSK_hDFCGF_EGFR: BioMAP Diversity Plus: hDFCGF Assay for Epidermal growth factor receptor (EGFR) Biomarker Activity (AID 2283057). As to conditions: primary human foreskin fibroblasts; actives raise or lower the signal. The method in brief:
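Primary human foreskin fibroblasts (hDFCGF system), sampled 24 h after dosing; EGFR quantified by ELISA. Bidirectional fit relative to DMSO baseline; SRB total-protein staining in parallel cultures for cytotoxicity.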

Read-out in assay [7]: Interleukin-8 (IL8), CXCL8 (gene 3576)
The assay is described as follows: BSK_hDFCGF_IL8: BioMAP Diversity Plus: hDFCGF Assay for Interleukin-8 (IL8) Biomarker Activity (AID 2283058). The following applies: primary human foreskin fibroblasts; actives raise or lower the signal. The method in brief: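 ELISA read-out of IL-8 from primary human foreskin fibroblast cultures taken 24 h after dosing; values are bidirectional fits relative to DMSO vehicle.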

A short description of assay [8]: BSK_hDFCGF_Proliferation: Cell Proliferation Assessment in the BioMAP Diversity Plus: hDFCGF Assay (AID 2283059).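 Further: curves fitted for both rise and fall of signal versus DMSO baseline.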 As to conditions: primary human foreskin fibroblasts. The procedure, abridged: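 Sub-confluent human foreskin fibroblast cultures receive test chemical […]. Relative cell number is quantified by sulforhodamine B staining (0.1%, after 10% TCA fixation) at 560 nm, with bidirectional fitting referenced to DMSO.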

Read-out in assay [9]: Macrophage colony-stimulating factor (MCSF), CSF1 (gene 1435)
The assay is described as follows: BSK_hDFCGF_MCSF: BioMAP Diversity Plus: hDFCGF Assay for Macrophage colony-stimulating factor (MCSF) Biomarker Activity (AID 2283060). As to conditions: primary human foreskin fibroblasts; actives raise or lower the signal. The method in brief:
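ELISA read-out of M-CSF in human dermal foreskin fibroblast cultures, 24 h after chemical dosing; gain or loss of signal fitted bidirectionally relative to DMSO baseline.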

A short description of assay [10]: BSK_hDFCGF_SRB: Viability Assessment in the BioMAP Diversity Plus: hDFCGF Assay (AID 2283061).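 Further: cells exposed to compound for 24 h before the read.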 As to conditions: primary human foreskin fibroblasts. The method in brief:
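Primary human foreskin fibroblasts; 24 h post-dose; fixed 10% TCA, stained 0.1% SRB, A560 read; total protein as overt cytotoxicity measure; curves fit bidirectionally vs DMSO control.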

Read-out in assay [11]: TIMP metallopeptidase inhibitor 1 (TIMP1), TIMP1 (gene 7076)
The assay is described as follows: BSK_hDFCGF_TIMP1: BioMAP Diversity Plus: hDFCGF Assay for TIMP metallopeptidase inhibitor 1 (TIMP1) Biomarker Activity (AID 2283062). The following applies: primary human foreskin fibroblasts; actives raise or lower the signal. The method in brief: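 ELISA readout of TIMP-1 from human dermal foreskin fibroblast cultures 24 h post-dosing. Curves were fitted in both directions against DMSO baseline, with SRB total-protein staining in parallel cultures as a cytotoxicity check.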

Read-out in assay [12]: Monokine induced gamma interferon (MIG), CXCL9 (gene 4283)
The assay is described as follows: BSK_hDFCGF_MIG: BioMAP Diversity Plus: hDFCGF Assay for Monokine induced gamma interferon (MIG) Biomarker Activity (AID 2283063). As to conditions: primary human foreskin fibroblasts; actives raise or lower the signal. The procedure, abridged: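 Fibroblasts (human foreskin, primary) dosed, 24 h, MIG by ELISA; fit bidirectional vs DMSO.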

Read-out in assay [13]: Matrix Metallopeptidase 1 (MMP1), MMP1 (gene 4312)
The assay is described as follows: BSK_hDFCGF_MMP1: BioMAP Diversity Plus: hDFCGF Assay for Matrix Metallopeptidase 1 (MMP1) Biomarker Activity (AID 2283064). As to conditions: primary human foreskin fibroblasts; actives raise or lower the signal. The method in brief:
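Primary human foreskin fibroblasts in the hDFCGF system were dosed with test chemical, and MMP1 was measured by ELISA 24 h later. Values come from bidirectional curve fitting against the DMSO baseline.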

Read-out in assay [14]: Vascular cell adhesion molecule 1 (VCAM1), VCAM1 (gene 7412)
The assay is described as follows: BSK_hDFCGF_VCAM1: BioMAP Diversity Plus: hDFCGF Assay for Vascular cell adhesion molecule 1 (VCAM1) Biomarker Activity (AID 2283065).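 On AC50: VCAM-1 protein level quantified by ELISA after 24 h chemical exposure.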 The following applies: primary human foreskin fibroblasts; actives raise or lower the signal. The procedure, abridged: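 ELISA read-out of VCAM-1 on human skin fibroblasts, 24 h post-dose; gain or loss of signal fitted bidirectionally against DMSO baseline.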

Read-out in assay [15]: Plasminogen activator inhibitor-1 (PAI1), SERPINE1 (gene 5054)
The assay is described as follows: BSK_hDFCGF_PAI1: BioMAP Diversity Plus: hDFCGF Assay for Plasminogen activator inhibitor-1 (PAI1) Biomarker Activity (AID 2283066). The following applies: primary human foreskin fibroblasts; actives raise or lower the signal. The procedure, abridged: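 Human foreskin fibroblast primary cells, 24 h chemical exposure; PAI-1 measured by ELISA. Bidirectional fitting relative to DMSO; parallel cultures stained with SRB for total protein to flag overt cytotoxicity.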

Read-out in assay [16]: Intercellular Adhesion Molecule 1 (ICAM1), ICAM1 (gene 3383)
The assay is described as follows: BSK_KF3CT_ICAM1: BioMAP Diversity Plus: KF3CT Assay for Intercellular Adhesion Molecule 1 (ICAM1) Biomarker Activity (AID 2283067). The following applies: primary human keratinocytes with fibroblasts; actives raise or lower the signal. The method in brief: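 ELISA readout of ICAM-1; KF3CT human skin co-culture (keratinocytes + foreskin fibroblasts), 24 h post-dose; gain/loss fit vs DMSO baseline.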

Read-out in assay [17]: Interferon-gamma inducible Protein 10 (IP10), CXCL10 (gene 3627)
The assay is described as follows: BSK_KF3CT_IP10: BioMAP Diversity Plus: KF3CT Assay for Interferon-gamma inducible Protein 10 (IP10) Biomarker Activity (AID 2283068). The following applies: primary human keratinocytes with fibroblasts; actives raise or lower the signal. The procedure, abridged: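 ELISA read-out of IP-10 after 24 h chemical dosing of human skin primary co-culture (keratinocytes, foreskin fibroblasts). Gain or loss of signal relative to DMSO, bidirectional curve fit.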

Assay [18] in a line: BSK_KF3CT_SRB: Viability Assessment in the BioMAP Diversity Plus: KF3CT Assay (AID 2283069).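 Further: total protein by sulforhodamine B staining as a cytotoxicity measure; read 24 h after compound addition.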 The following applies: primary human keratinocytes with fibroblasts. The method in brief: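 Human primary keratinocyte plus foreskin fibroblast co-culture exposed to chemicals for 24 h. Total protein measured by 0.1% sulforhodamine B staining after 10% TCA fixation, read at 560 nm; bidirectional fitting versus DMSO baseline.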

Read-out in assay [19]: Interleukin-1 alpha (IL1a), IL1A (gene 3552)
The assay is described as follows: BSK_KF3CT_IL1a: BioMAP Diversity Plus: KF3CT Assay for Interleukin-1 alpha (IL1a) Biomarker Activity (AID 2283070). As to conditions: primary human keratinocytes with fibroblasts; actives raise or lower the signal. The procedure, abridged: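 Human keratinocyte plus foreskin fibroblast primary co-culture, sampled 24 h after chemical dosing. IL-1a measured by ELISA; responses fitted bidirectionally against DMSO baseline (negative control), so gain or loss of signal both count.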

Activity calls are given as the source filed them. How the source made its calls: active means hit-call score of the fitted dose curve at least 0.9, where 1 is the maximum; inactive means score below 0.9.

Consider `COC(=O)CSc1cc(N=c2sc(=O)n3n2CCCC3)c(F)cc1Cl`, for which the outcome in assay [1], in assay [2], in assay [3], in [4], in assay [5] and in assay [6] was inactive. Moreover, the outcome in assay [7], in assay [8], in assay [9], in assay [10], in [11] and in assay [12] was inactive. In addition, the result in assay [13], in assay [14], in assay [15], in assay [16], in assay [17] and in assay [18] was inactive. Besides, the outcome in assay [19] was inactive.
Take `CCCN(CCC)c1c([N+](=O)[O-])cc(C(F)(F)F)c(N)c1[N+](=O)[O-]`: the outcome in [1], in [3], in [4], in assay [6] and in [7] was inactive. In addition, the AC50 (as a rule, the midpoint of the concentration-response curve, whichever way the signal moves) in [2] was 31.3 µM (active); in assay [5], 31.4 µM (active); in assay [8], 26.7 µM (active); in assay [9], 27.9 µM (active); in assay [10], 33.3 µM (active); in assay [11], 30.2 µM (active). The AC50 was 35.9 µM (active) in [12]; 35.5 µM (active) in assay [13]; 26.9 µM (active) in [14]; 20 µM (active) in assay [15]; 36 µM (active) in [16]; 34.7 µM (active) in [17]. Moreover, the AC50 in [18] and in assay [19] was 31.3 µM (active) each time.
Consider `COC(=O)c1ccccc1C(=O)O`, for which the result in assay [1], in assay [3], in assay [4], in assay [5], in [6] and in assay [7] was inactive. In addition, the result in assay [8], in assay [9], in assay [10], in assay [12], in assay [13] and in assay [14] was inactive. Also, the result in [15], in assay [16], in assay [18] and in assay [19] was inactive. Further, the AC50 in assay [2] was 31.5 µM (active); in [11] it was 6.58 µM (active); in assay [17], 10.4 µM (active).
With `CCOC(=O)COc1cc(-n2ncc(C(F)(F)F)c(C)c2=O)c(F)cc1Cl`, the result in [1], in assay [2], in assay [3], in assay [4], in assay [5] and in assay [6] was inactive. Besides, the result in assay [7], in assay [8], in assay [9], in [10], in assay [11] and in assay [12] was inactive. For the same compound, the outcome in assay [13], in [14], in [15], in [16], in assay [17] and in assay [18] was inactive. The result in [19] was inactive.
For `COc1nc(C)nc(NC(=O)NS(=O)(=O)c2ccccc2OCCCl)n1`, the result in assay [1], in assay [2], in [3], in assay [4], in assay [5] and in assay [6] was inactive. The result in assay [7], in assay [8], in [9], in assay [10], in assay [11] and in assay [12] was inactive. Further, the outcome in assay [13], in [14], in [15], in assay [16], in assay [17] and in assay [18] was inactive. For the same compound, the result in [19] was inactive.
Consider `CCCCOC(=O)[C@@H](C)Oc1ccc(Oc2ccc(C(F)(F)F)cn2)cc1`, for which the result in assay [1], in assay [2], in assay [3], in [4], in [5] and in assay [6] was inactive. Besides, the result in assay [7], in [8], in assay [9], in assay [10], in [11] and in [12] was inactive. Besides, the result in [13], in assay [14], in assay [15], in assay [16], in [17] and in assay [18] was inactive. Moreover, the result in [19] was inactive.
In the case of `COC(=O)c1ccccc1S(=O)(=O)NC(=O)Nc1nc(OC(F)F)cc(OC(F)F)n1`, the result in assay [1], in assay [2], in assay [3], in [4], in assay [5] and in [6] was inactive. Also, the result in assay [7], in [8], in [9], in assay [10], in assay [11] and in assay [12] was inactive. Moreover, the result in assay [13], in assay [14], in assay [15], in [16], in assay [17] and in assay [18] was inactive. Further, in assay [19], the outcome was inactive.

Source of the values: PubChem BioAssay (EPA / NIEHS).
